Data taken from PubChem BioAssay (NCI).
Compounds without any hit were thinned out: in the full panel of roughly 83,000, 20% have a hit.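 The test compound was applied at a single concentration to cells in 96-well plates for 48 hours, and percent growth was recorded.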 A number with no mark means an inactive call. Active and inactive are the calls of the source.

test system: SN12C renal; test: NCI-60 one-dose screen, 48 h (100 = growth as untreated, 0 = no growth, -100 = all killed); conditions: 10 µM unless noted
Protocol: Growth inhibition of the SN12C human tumor cell line is measured as a screen for anti-cancer activity. Cells are grown in 96 well plates and exposed to the test compound for 48 hours. Compounds are tested at a single concentration, which is 10^-5 M for most compounds. The reported endpoint is percent growth (GI% or GIPRCNT), where numbers from 0 - 100% represent growth inhibition, and numbers from -100% - 0 represent cell death. For example, a value of 40 represents 60% growth inhibition. A value of 0 means no net growth occurred over the course of the experiment. A value of -40 indicates 40% of cells at the beginning of the experiment died by the end of the experiment. A value of -100 means all cells are dead at the end of the experiment.
NCI-60 Human Tumor Cell Lines Screen was performed using the standard one-dose NCI protocol, which is described in more detail at https://dtp.cancer.gov/discovery_development/nci-60/default.htm.
Compounds with GIPRCNT values below 10 were considered active. Activity score was based on GIPRCNT using the following formula: […]
Score is 0 for GIPRCNT values of 100 or above, 50 for GIPRCNT values of 0, and 100 for GIPRCNT values of -100.

Row | SMILES | growth
1 | COC1CC(OC(=O)c2ccc([N+](=O)[O-])cc2)C(COC(=O)c2ccc([N+](=O)[O-])cc2)O1 (stereo not given) | 98.9%
2 | COC(CCCl)c1ccc(Cl)cc1 (stereo not given) | 106%
3 | CCC(=O)Oc1c(C)cc(O)c2ccccc12 | 93.3%
4 | CC(=O)Nc1ccc(C(=O)c2ccc(S(=O)(=O)Nc3ccccc3)cc2)cc1 | 98.6%
5 | CC(CO)(CO)C(=O)O | 105%
6 | C=CCC(OC(C)=O)c1ccc(OC)c(OC)c1 (stereo not given) | 102%
7 | C[n+]1c(/C=C\C=C\N2CCCCC2)sc2ccccc21 | 7.71% (active)
8 | O=C(NC1CCCCC1)c1ccc(Cl)cc1 | 103%
9 | O=C(OCC1CCCO1)c1ccc([N+](=O)[O-])cc1 (stereo not given) | 95.3%
10 | CCOC(=O)CNC(=O)Sc1ccc(C(C)(C)C)cc1 | 93.5%
11 | Clc1ccc(/C=C/c2ccccn2)cc1 | 108%
12 | O=C1C=C(c2ccccc2)C(O)(c2ccccc2)C1 (stereo not given) | 99.7%
13 | Cc1ccccc1CC(N)C(=O)O (stereo not given) | 105%
14 | CCOc1ccc(C(=O)O)cc1 | 113%
15 | CC(c1ccccc1)N(C)C (stereo not given) | 99.7%
16 | Cc1ccc(NCN2C(=O)c3ccccc3C2=O)c(C)n1 | 111%
17 | Cc1ccc(C)c2c1CCC2=O | 102%
18 | COc1cc(C(=O)O)c(O)c(C(C)(C)C)c1 | 103%
19 | O=CNCCc1ccccc1 | 90%
20 | C/C(=N\N=C(/C)c1cccc([N+](=O)[O-])c1)c1cccc([N+](=O)[O-])c1 | 81.7%

Row | SMILES | growth
21 | C[n+]1cc2cc3c(cc2c2ccccc21)OCO3 | 9.45% (active)
22 | O=S(=O)(c1ccc(NC(=S)NCc2cccnc2)cc1)N1CCCCC1 | 36.1%
23 | Nc1ccc2ccccc2c1-c1c(N)ccc2ccccc12 | 37%
24 | C=CC(C)C(C)(C)O (stereo not given) | 109%
25 | CCOC(=O)c1ccc(NC(C)=O)o1 | 95.1%
26 | COCC(N)=O | 108%
27 | CC(C)c1ccccc1NC(=O)N1CCC(C(C)C)CC1 | 106%
28 | CCC1CCC(C)NC1 (stereo not given) | 106%
29 | CCOC(=O)C1(N)CCCCC1 | 93.1%
30 | Cc1c(-c2ccc(C3CCCCC3)cc2)nc2ccc(F)cc2c1C(=O)O | 45.2%
31 | CCOC(=O)CNC | 96.4%
32 | COc1ccc(C2CCCCC2=O)cc1 (stereo not given) | 109%
33 | C[C@H](CCC[C@H](C)OS(=O)(=O)c1ccccc1)OS(=O)(=O)c1ccccc1 | 99.3%
34 | Oc1cc2ccccc2c(-c2c(O)c(O)cc3ccccc23)c1O | 49.3%
35 | CC(=O)c1cccc(O)c1 | 107%
36 | O=C1Nc2ccccc2/C1=C\c1ccccc1O | 92.5%
37 | C#CCSc1nnnn1-c1ccccc1 | 88%
38 | Cc1ccc(S(=O)(=O)CCCl)cc1 | 99%
39 | O=c1cc(Cl)nc2ccccn12 | 102%
40 | CCOC(=O)/C(O)=C(\C=N\C(=S)Nc1ccc(Cl)c(Cl)c1)C(=O)OCC | 93.4%
